# NTR1 agonist: NTR1 (human) agonism. P30989. NTR1-U2OS beta-arrestin-GFP spot imaging, agonist mode. activation, % at 20 µM. hit rate 0.17% among 330,000. AID 493036;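 active = activation at or above 40% of the spot to cytoplasm intensity ratio, with at least 20 cells analyzed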;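 note: 0% = DMSO without peptide and 100% = 100 nM NTR1 peptide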
# Cardio protect: protects H9c2 cardiomyocytes from peroxide injury | H2O2 injury protection, ATPLite, 2 h | protection from H2O2 cell death, % at 20 µM | hit rate 0.63% among 360,000 | AID 588492;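 active = compounds giving at least 50% protection of heart cells from peroxide-induced death in the single-dose screen, raw or plate-pattern-corrected value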;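 note: 0% = DMSO wells with peroxide and 100% = DMSO wells without peroxide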
# ALR H2O2 inh: human ALR oxidase inhibition via reduced H2O2; P55789; purified ALR, DTT oxidation, H2O2 HRP-luminol luminescence; inhibition, % (test concentration not listed); hit rate 3.8% among 290,000; AID 485317;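 active = mean replicate inhibition above about 79%, with every replicate also reaching it, limit read from the data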
# Target sequence (P55789 whole entry, looked up): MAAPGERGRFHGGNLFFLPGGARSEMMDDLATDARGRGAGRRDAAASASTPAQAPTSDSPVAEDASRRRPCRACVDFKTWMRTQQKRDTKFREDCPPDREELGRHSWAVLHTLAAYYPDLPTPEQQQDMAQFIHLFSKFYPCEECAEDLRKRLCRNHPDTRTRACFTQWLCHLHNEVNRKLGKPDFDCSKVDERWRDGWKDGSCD
# UBC9 SUMO inh: inhibitors of human SUMOylation (UBC9) | P63279 | HTRF SUMOylation assay, SAE1/SAE2 + UBC9, in vitro | inhibition, % at 35 µM | hit rate 0.36% among 290,000; in the data active = inhibition above about 50%, passing the limit was not always enough
# Target sequence (P63279 whole entry, looked up): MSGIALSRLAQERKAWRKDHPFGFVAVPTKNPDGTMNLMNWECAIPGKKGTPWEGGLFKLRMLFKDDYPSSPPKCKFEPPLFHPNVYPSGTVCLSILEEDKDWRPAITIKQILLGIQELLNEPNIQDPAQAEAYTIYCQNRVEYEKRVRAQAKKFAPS
# An asterisk follows results filed as active; / = no result given. A selection: hits, their analogues and other compounds. The true share with any hit is near 3.9%.
SMILES,NTR1 agonist,Cardio protect,ALR H2O2 inh,UBC9 SUMO inh
CCN(CC)CCOC(=O)c1cccc(Br)c1,-1,-2,1,-4
Oc1ccc(/C=N/NC(=S)N2CCOCC2)cc1,4,-12,99*,5
CCOC(=O)c1c(C)nc2c3ccccc3ccn12,4,-16,7,14
Cc1ccc(S(=O)(=O)N(C)C)cc1NC(=O)COC(=O)c1n[nH]c(=O)c2ccccc12,-1,11,-1,4
c1cncc(Nc2c3ccccc3nc3ccccc23)c1,4,-8,5,14
CC(OC(=O)CNS(=O)(=O)c1ccc2ccccc2c1)C(=O)N(C)c1ccccc1 (stereo not given),1,3,-2,2
CCN(CC)c1ccc(NC(=O)COC(=O)/C=C/c2nc3ccccc3s2)cc1,0,2,99*,29
COc1ccc(Cl)cc1C(=O)OCC(=O)Nc1sccc1C(N)=O,5,22,0,/
Cc1sc(NC(=O)C2CCCC2)c(C#N)c1C,2,1,11,12
COc1ccc(CNC(=O)C/C(C)=N/NC(=O)c2cc(OC)cc(OC)c2)cc1,-1,/,10,-1
c1ccc(C2Nc3ccccc3C3OCCCC23)cc1 (stereo not given),1,-5,99*,6
Nc1cc(=O)[nH]c(SCc2ccccc2Cl)n1,4,3,-7,3
Cc1noc2c1C(c1ccc(N(C)C)cc1)C1=C(CC(C)(C)CC1=O)N2 (stereo not given),7,4,98*,12
O=C(CSc1nc2[nH]c(=O)cc(O)c2s1)Nc1nccs1,-1,-6,95*,/
CC(OC(=O)CCc1nc2ccccc2c(=O)[nH]1)C(=O)NCc1ccc2c(c1)OCO2 (stereo not given),2,67*,-5,5
CCC(=O)NC(c1ccc(C)cc1)c1cc(Cl)c2cccnc2c1O (stereo not given),3,32,-8,/
CCOCCCNC(=O)c1ccc(-n2c(=S)[nH]c3ccccc3c2=O)cc1,1,-8,84*,-15
CCn1c(-c2csc3c2CCCC3)n[nH]c1=S,2,-10,91*,8
COc1ccc(CC(=O)Nc2ccc(-c3noc(-c4ccc(Cl)cc4)n3)cc2)cc1,0,-17,0,10
CC(NC(=O)COc1ccccc1)C(c1ccccc1)N1CCN(C)CC1 (stereo not given),-1,-7,98*,0
COc1ccc2c(c1)c(=O)oc1c(C)c(OCc3cc(C(=O)O)oc3C)ccc12,1,-5,6,70*
Cc1ccccc1S(=O)(=O)NNC(=O)C(=O)NNc1ccccn1,1,14,99*,-48
O=C(N/N=C/c1ccccc1)C(=O)N/N=C/c1ccccc1,-1,-4,-2,18
COc1cccc(/C=N/NC(=O)CSCC(=O)Nc2ccccc2)c1O,-2,55*,91*,-2
O=C(CSc1nc2c(c(=O)n1-c1ccccc1)SCC2)N1CCOCC1,0,6,-1,7
SMILES,NTR1 agonist,Cardio protect,ALR H2O2 inh,UBC9 SUMO inh
CCCCC(=O)Nc1ccc(C(=O)Nc2cccnc2)cc1,1,2,-5,-2
C/C(=N\NC(=O)c1cc(O)ccc1O)c1cccc(NC(=O)c2ccc(Cl)cc2)c1,1,-7,64,52
COc1ccc2[nH]c3nc(SCC(=O)Nc4cccc(NC(C)=O)c4)nnc3c2c1,1,4,-6,-3
CCOC(=O)c1ccc(NC(=O)c2nc[nH]c2C(=O)NCCCCCNC(=O)OC(C)(C)C)cc1,35,79*,-2,-8
Cc1cc(NS(=O)(=O)c2ccc(NC(=O)c3cnc(Cl)c(Cl)c3)cc2)nc(C)n1,1,-4,99*,/
O=C(O)c1cccc(-n2c(O)c(C=C3N=c4ccccc4=N3)sc2=S)c1,-1,9,99*,13
Cc1c(Cl)c(-c2n[nH]c(=S)n2CC(C)C)nn1C,4,1,93*,1
Oc1ccc(Cl)cc1CNc1cnc2ccccc2c1,10,-14,27,1
Cc1c(OCC(=O)NCCN2CCOCC2)ccc2c3c(c(=O)oc12)CCC3,-1,-3,-1,-4
CN(C)S(=O)(=O)c1cccc(NC(=O)CSc2nc3c(cc2C#N)C(=O)CC(C)(C)C3)c1,0,7,98*,12
CCOc1cc(C(=O)N(C)Cc2cc3ccccc3[nH]c2=O)cc(OCC)c1OCC,1,10,-6,-1
O=C(CSc1nc2ccccc2n1CCc1ccccc1)N1CCOCC1,2,5,16,-4
CCCCn1c(N)c(N(CCOC)C(=O)COC(=O)/C=C/c2ccc(Br)cc2)c(=O)[nH]c1=O,3,-1,-2,3
O=[N+]([O-])c1cc(Cl)cc(/C=N/NC(=S)Nc2ccc(S(=O)(=O)N3CCOCC3)cc2)c1O,2,24,9,95*
O=C(CCC(=O)N1CCOCC1)NCCc1ccc(F)cc1,2,-1,0,/
CC(=O)c1ccc2c(c1)C1C=CCC1C(C(=O)O)N2 (stereo not given),0,-1,/,78*
CCN(CC)c1ccc(/C=N/NC(=O)OC(C)(C)C)cc1,0,-3,99*,-8
Cc1c(O)ccc2c(CN(C)Cc3ccccc3)cc(=O)oc12,11,-12,86*,17
O=C(COC(=O)c1cccc([N+](=O)[O-])c1)NNC(=O)c1cccs1,-1,3,1,/
CSc1nsc(SCC(=O)Nc2cccc(C(=O)O)c2)n1,2,13,7,-7
Cc1cc(N(C)Cc2ccccc2)nc2cc(O)ccc12,3,-3,98*,11
Cn1cnc2cc(NCc3ccccc3O)ccc21,-1,-6,87*,6
O=C(CCCSc1ccccc1)Nc1nc(-c2ccccn2)cs1,2,64*,-7,12
COc1ccc(OC)c(C2CC(=O)OC3=C2C(=O)CC(C)(C)C3)c1 (stereo not given),-1,3,2,-1
CNC(=O)[C@H]1O[C@@H](n2cnc3c(NCc4cccc(I)c4)ncnc32)[C@H](O)[C@@H]1O,0,-2,82*,/
SMILES,NTR1 agonist,Cardio protect,ALR H2O2 inh,UBC9 SUMO inh
CC(C)CC1Nc2ncnc(N3CCN(c4ccccn4)CC3)c2N(Cc2ccc(Cl)cc2)C1=O (stereo not given),-1,1,2,/
CC(C)c1cc(N2CCN(C(=O)c3ccco3)CC2)n2c(nc3ccccc32)c1C#N,5,52*,-8,40
Cc1nc2ccc(-c3ccccc3)cc2o1,-1,-1,96*,18
COCCn1c(SCC(=O)c2cc(C)n(C)c2C)nc2ccccc2c1=O,0,16,99*,14
C/C(=N\NS(=O)(=O)c1ccc([N+](=O)[O-])cc1)c1cccs1,0,-2,62,-12
COc1ccc2c(c1)c(=O)oc1c(C)c(OCc3ccc(C(=O)O)cc3)ccc12,/,7,-18,55*
Cc1cc(=O)oc2cc(OCC(=O)N3CCN(C(=O)C4COc5ccccc5O4)CC3)c(Cl)cc12 (stereo not given),2,58*,1,12
COc1ccccc1/C=C\C(=O)NCC(=O)N/N=C/c1ccc(O)cc1O,1,52*,/,4
Cn1cnc([N+](=O)[O-])c1NCc1ccccc1,-2,3,/,10
Cc1ccc(Cc2c(-c3ccc(Cl)cc3)nc3c(Cl)cc(C(F)(F)F)cn23)cc1,/,1,/,/
CCCCCCCCN1[C@@H](CC(=O)O)c2ccc(C(F)(F)F)cc2S1(=O)=O,3,5,97*,/
COc1ccccc1NC(=O)CSc1nc2n[nH]c(C)c2c(=N)n1-c1ccccc1Cl,33,2,/,-19
